Values joined by “and” are separate entries in the source; they are usually repeats but may differ in a detail not shown here. Identical values can stand only once. Active and inactive are the calls of the source. Unless noted, calls come from the whole dose curve; as a rule, active = well fitted curve in the direction sought with a large enough effect in the repeat runs; inconclusive = weak or mixed curves; inactive = no such curve, though single readings can be large; an effect the other way counts as inactive or inconclusive.
Legend:
[1] = test system: thyroid hormone receptor (rat, GH3 cells); assay: qHTS assay to identify small molecule agonists of the thyroid receptor (TR) signaling pathway (AID 743066; calls by dose curve)
[2] = qHTS assay to identify small molecule antagonists of the estrogen receptor alpha (ER-alpha) signaling pathway using the BG1 cell line - cell viability counter screen (AID 743081);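 note: compound given together with 17beta-estradiol as the ER stimulus; nearly all actives have a fitted effect of over 45% in size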
[3] = qHTS assay to identify small molecule antagonists of the estrogen receptor alpha (ER-alpha) signaling pathway - cell viability counter screen (AID 743074; calls by dose curve;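 note: HEK293 cells carrying ER-alpha-UAS-bla reporter stimulated with 17beta-estradiol; nearly all actives have a fitted effect of over 45% in size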)
[4] = molecular target: Estrogen receptor (Homo sapiens) (UniProt P03372); assay: qHTS assay to identify small molecule agonists of the estrogen receptor alpha (ER-alpha) signaling pathway (AID 743075; calls by dose curve; note: potency is the fitted concentration of half-maximal effect)
[5] = molecular target: Estrogen receptor (Homo sapiens) (UniProt P03372); assay: qHTS assay to identify small molecule agonists of the estrogen receptor alpha (ER-alpha) signaling pathway using the BG1 cell line (AID 743079); conditions: BG1Luc4E2 cells, ERE-luciferase agonist, 22 h; activation: at 70.3 µM (top of the series); note: nearly all actives have a fitted effect of over 20% in size; note: potency is the fitted concentration of half-maximal effect
[6] = qHTS assay to identify small molecule antagonists of the estrogen receptor alpha (ER-alpha) signaling pathway using the BG1 cell line (AID 743080; calls by dose curve;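 note: BG1 cells stimulated with 17beta-estradiol alongside compound; nearly all actives have a fitted effect of over 25% in size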; note: potency is the fitted concentration of half-maximal effect)
Procedure, shortened: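 Seeding, 24 h rest, compound transfer from DMSO, 17beta-estradiol addition, 21.5 h incubation, CellTiter-Fluor (30 min, 37 C), then ONE-Glo (30 min, room temperature): this sequence was run on BG1-Luc-4E2 reporter cells.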

[7] = molecular target: Aromatase (Homo sapiens) (UniProt P11511); assay: qHTS assay to identify aromatase inhibitors (AID 743083); note: nearly all actives have a fitted effect of over 55% in size; note: potency is the fitted concentration of half-maximal effect
[8] = qHTS assay to identify small molecule antagonists of the thyroid receptor (TR) signaling pathway (AID 743065); note: nearly all actives have a fitted effect of over 55% in size; note: potency is the fitted concentration of half-maximal effect
Procedure, shortened: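 GH3.TRE-Luc rat pituitary cells (two TREs driving luciferase) were dosed with compound, then stimulated with 1 nM T3 (final) for 23.5 h at 37 C. ONE-Glo luminescence was the read-out, with CellTiter-Fluor fluorescence as the cytotoxicity counter-screen.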

[9] = molecular target: Estrogen receptor (Homo sapiens) (UniProt P03372); assay: qHTS assay to identify small molecule antagonists of the estrogen receptor alpha (ER-alpha) signaling pathway (AID 743069; active = well fitted curve in the direction sought with a large enough effect in the signal ratio in the repeat runs, not every such curve was filed as active; inconclusive = weak or mixed curves, or effect the other way; inactive = no such curve, though single readings can be large or run the other way; the % refers to the signal ratio)
Procedure, shortened: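 HEK293 ER-alpha-UAS-bla GripTite cells, held overnight in 2% charcoal-stripped FBS, 5,000 cells/well, preincubated 4 h, then compound plus 17beta-estradiol for 18 h at 37C. Beta-lactamase read by LiveBLAzer B/G FRET substrate, 2 h at room temperature.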

Measured: Potency

Estrogen receptor (Homo sapiens), sequence (P03372 whole entry, looked up): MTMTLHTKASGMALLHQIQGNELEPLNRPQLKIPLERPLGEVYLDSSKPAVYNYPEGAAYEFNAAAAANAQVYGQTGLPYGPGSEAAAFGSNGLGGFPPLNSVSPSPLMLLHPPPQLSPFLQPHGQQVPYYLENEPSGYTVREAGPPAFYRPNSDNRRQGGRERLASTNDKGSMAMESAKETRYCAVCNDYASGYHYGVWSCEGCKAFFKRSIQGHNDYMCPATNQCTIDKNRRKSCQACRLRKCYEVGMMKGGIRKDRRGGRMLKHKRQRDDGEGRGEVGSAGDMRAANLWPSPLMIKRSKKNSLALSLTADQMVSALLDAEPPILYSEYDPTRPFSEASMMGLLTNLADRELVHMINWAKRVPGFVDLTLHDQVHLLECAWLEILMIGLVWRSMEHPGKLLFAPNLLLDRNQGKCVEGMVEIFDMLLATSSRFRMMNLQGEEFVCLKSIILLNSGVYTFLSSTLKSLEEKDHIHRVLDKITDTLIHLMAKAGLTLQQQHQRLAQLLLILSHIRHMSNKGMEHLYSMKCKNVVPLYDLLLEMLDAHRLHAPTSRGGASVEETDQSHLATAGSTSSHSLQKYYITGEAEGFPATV
Aromatase (Homo sapiens), sequence (P11511 whole entry, looked up): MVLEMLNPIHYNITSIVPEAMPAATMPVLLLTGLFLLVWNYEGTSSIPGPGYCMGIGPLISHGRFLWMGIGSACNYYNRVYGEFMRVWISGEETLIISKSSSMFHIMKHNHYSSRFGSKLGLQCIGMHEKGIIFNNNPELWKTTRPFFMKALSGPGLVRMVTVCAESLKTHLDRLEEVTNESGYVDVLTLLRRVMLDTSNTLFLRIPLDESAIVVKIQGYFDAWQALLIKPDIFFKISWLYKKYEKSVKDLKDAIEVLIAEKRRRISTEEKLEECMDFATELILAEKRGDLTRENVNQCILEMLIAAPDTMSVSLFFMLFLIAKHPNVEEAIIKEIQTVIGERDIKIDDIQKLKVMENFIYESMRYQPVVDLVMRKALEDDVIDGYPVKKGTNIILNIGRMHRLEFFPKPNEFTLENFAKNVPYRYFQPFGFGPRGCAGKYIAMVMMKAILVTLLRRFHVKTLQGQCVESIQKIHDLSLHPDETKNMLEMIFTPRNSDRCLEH

CC(C)C(OC(=O)c1ccccc1)C(C)(C)COC(=O)c1ccccc1 (stereo not drawn)
inactive: [1] | [2]

N#C[C@@H]1C[C@@H]2C[C@@H]2N1C(=O)[C@@H](N)C12CC3CC(CC(O)(C3)C1)C2
inactive: [3] | [4] | [5] | [6] | [2] | [7]

CCCOC(=O)c1ccc(N)cc1
inactive: [8] | [1] | [3] | [4] | [2] | [7]

O=C(O)c1snc(Cl)c1Cl
inactive: [1] | [3] | [2] | [7]

CCCCCCOC(=O)C(C)C
inactive: [8] | [1] | [3] | [2] | [7]

CCOC(=O)c1ccccc1OC
inactive: [8] | [1] | [3] | [2] | [7]

Nc1ccc(Cl)cc1[N+](=O)[O-]
inactive: [8] | [1] | [9] | [3] | [4] | [6] | [2]

CCc1c2c(nc3ccc(OC(=O)N4CCC(N5CCCCC5)CC4)cc13)-c1cc3c(c(=O)n1C2)COC(=O)[C@]3(O)CC
inactive: [1] | [4] | [2] | [7]
active: [8] 23.7 µM | [6] 11.9 µM

CCCCC(=O)O[C@]1(C(=O)CO)[C@@H](C)C[C@H]2[C@@H]3CCC4=CC(=O)C=C[C@]4(C)[C@@]3(F)[C@@H](O)C[C@@]21C
inactive: [1] | [3] | [4] | [2] | [7]
active: [8] 61.1 µM

N#C/C(=C1/SC[C@@H](c2ccc(Cl)cc2Cl)S1)n1ccnc1
inactive: [1] | [3] | [2]
active: [8] 21.1 µM and 13.3 µM

N#C/C(=C1\SCC(c2ccccc2Cl)S1)n1ccnc1 (stereo not drawn)
active: [7] 3.35 µM
inactive: [3] | [2]

CN1CCCN=C1/C=C/c1cccs1
inactive: [9] | [6] | [2] | [7]
active: [4] 23.9 µM [inconclusive] | [5] 7.5 µM

O=C(O)c1ccc(CO)o1
inactive: [8] | [1] | [3] | [2] | [7]

C[C@@H]1C[C@H]2[C@@H]3CCC4=CC(=O)C=C[C@]4(C)[C@@]3(F)[C@@H](O)C[C@]2(C)[C@@]1(O)C(=O)CO
inactive: [1] | [3] | [2] | [7]

CCCCCCCCCCCCCCC[C@H](O)[C@@H](N)CO
inactive: [1] | [9] | [3] | [4] | [5] | [6] | [2] | [7]

O=C(CCC1CCN(Cc2ccccc2)CC1)c1ccc2c(c1)NCCCC2
active: [8] 11.9 µM
inactive: [1] | [9] | [4]

O=C(c1ccc(O)cc1)c1ccc(Cl)cc1
inactive: [1] | [3] | [2] | [7]

CO/N=C1\CN(c2nc3c(cc2F)c(=O)c(C(=O)O)cn3C2CC2)CC1CN (stereo not drawn)
inactive: [9] | [3] | [4] | [5] | [6] | [2] | [7]

CCOC(=O)C(C)Oc1ccc(Oc2nc3ccc(Cl)cc3o2)cc1 (stereo not drawn)
inactive: [8] | [1] | [3] | [2] | [7]

CC(=O)Oc1ccc(C(=C2CCCCC2)c2ccc(OC(C)=O)cc2)cc1
inactive: [9] | [3] | [4] | [5] | [6] | [2] | [7]

Cc1oncc1C(=O)Nc1ccc(C(F)(F)F)cc1
inactive: [9] | [3] | [4] | [5] | [2] | [7]

CCCCN(CCCC)C(=S)SSC(=S)N(CCCC)CCCC
inactive: [8] | [9] | [4] | [5] | [6] | [2] | [7]

CCC(C)(C)C1CCC(O)CC1 (stereo not drawn)
inactive: [8] | [1] | [9] | [3] | [4] | [6] | [2] | [7]

NC(=O)Cn1c(=O)cc(CCN2CCN(c3nccc4sccc34)CC2)c2ccc(F)cc21
inactive: [3] | [4] | [6] | [2] | [7]

CCCCCCCC/C=C\CCCCCCCC(=O)OC
inactive: [8] | [1] | [3] | [2] | [7]

CN(C(=O)C(Cl)Cl)c1ccc(OC(=O)c2ccco2)cc1
inactive: [8] | [1] | [3] | [2] | [7]

Fc1ccccc1[C@@H](F)COC1CCC(Nc2ncnc3[nH]ncc23)CC1 (stereo partly drawn)
active: [8] 48.6 µM | [7] 24.3 µM
inactive: [3] | [2]

CC(=O)CC(c1ccc([N+](=O)[O-])cc1)c1c(O)c2ccccc2oc1=O (stereo not drawn)
inactive: [9] | [3] | [4] | [5] | [6] | [2] | [7]

O=C(Nc1ccc([N+](=O)[O-])cc1)Nc1ccc([N+](=O)[O-])cc1
inactive: [1] | [2] | [7]

CCC(C)(O)CCC=C(C)C (stereo not drawn)
inactive: [8] | [1] | [9] | [3] | [4] | [6] | [2] | [7]

CCCCCCCCCCCC[N+](C)(C)CC(=O)[O-]
inactive: [1] | [3] | [4] | [5] | [6] | [2] | [7]
active: [8] 54.5 µM

C=C(C)C(=O)OCCOC(=O)CC(C)=O
inactive: [8] | [1] | [3] | [2] | [7]

CC(C)C(=O)O
inactive: [8] | [1] | [9] | [3] | [4] | [6] | [2] | [7]

CC(=O)OCC(=O)[C@@]12OC(C)(C)O[C@@H]1C[C@H]1[C@@H]3C[C@H](F)C4=CC(=O)C=C[C@]4(C)[C@@]3(F)[C@@H](O)C[C@@]12C
inactive: [3] | [2] | [7]

CC(C)(O)c1ccccc1CC[C@@H](SCC1(CC(=O)O)CC1)c1cccc(/C=C/c2ccc3ccc(Cl)cc3n2)c1
inactive: [4] | [2] | [7]

CC[C@@H]([C@H](C)O)n1ncn(-c2ccc(N3CCN(c4ccc(OC[C@@H]5CO[C@@](Cn6cncn6)(c6ccc(F)cc6F)C5)cc4)CC3)cc2)c1=O
inactive: [1] | [3] | [7]
active: [8] 26.6 µM

CCCCCCCC/C=C\CCCCCCCC(=O)OC(CO)CO
inactive: [8] | [1] | [3] | [2] | [7]
